# In PubChem BioAssay AID1159580 (chemical genetic matrix, 2015):
# In all, about 5,500 compounds went through this assay and about 2,000 (36%) were called active. Roughly 18% stayed inconclusive and do not appear here. The list shows a part of the results. Unmarked numbers belong to inactive results. Rule as the data show it: active = normalized growth mostly below about 0.91 (no sharp cut-off); inconclusive = no clear call, values can overlap the other calls; inactive = mostly above about 0.92.
# Assay: chemical genetic growth profiling, strain panel (AID 1159580);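 also: tested at 20 µM; growth read once vehicle control cultures reached saturation at 30 °C; 1 = growth at the plate median or of vehicle wells; lower values mean less growth of the strain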
# Conditions: growth OD
compound,measurement,setting,value
O=c1c(O)cccc2c(C3Oc4cc(O)cc(O)c4CC3O)cc(O)c(O)c12 (configuration not stated),normalized growth,"S. cerevisiae deletion strains, locus YBR021W, strain FUR4, hits give low values",0.966
same,normalized growth,"S. cerevisiae deletion strains, locus YBR229C, strain ROT2, hits give low values",0.409 (active)
same,normalized growth,"S. cerevisiae deletion strains, locus YCL029C, strain bik1, hits give low values",0.239 (active)
same,normalized growth,"S. cerevisiae deletion strains, locus YDL035C, strain GPR1, hits give low values",0.301 (active)
same,normalized growth,"S. cerevisiae deletion strains, locus YDL074C, strain BRE1, hits give low values",0.322 (active)
same,normalized growth,"S. cerevisiae deletion strains, locus YDL101C, strain DUN1, hits give low values",0.219 (active)
same,normalized growth,"S. cerevisiae deletion strains, locus YDL134C, strain PPH21, hits give low values",0.314 (active)
same,normalized growth,"S. cerevisiae deletion strains, locus YDL185W, strain tfp1, hits give low values",0.195 (active)
same,normalized growth,"S. cerevisiae deletion strains, locus YDL192W, strain arf1, hits give low values",0.522 (active)
same,normalized growth,"S. cerevisiae deletion strains, locus YDR101C, strain arx1, hits give low values",0.295 (active)
same,normalized growth,"S. cerevisiae deletion strains, locus YDR162C, strain NBP2, hits give low values",0.137 (active)
same,normalized growth,"S. cerevisiae deletion strains, locus YDR318W, strain mcm21, hits give low values",0.696 (active)
same,normalized growth,"S. cerevisiae deletion strains, locus YDR388W, hits give low values",0.691 (active)
same,normalized growth,"S. cerevisiae deletion strains, locus YDR502C, strain sam2, hits give low values",0.287 (active)
same,normalized growth,"S. cerevisiae deletion strains, locus YER110C, hits give low values",0.963
same,normalized growth,"S. cerevisiae deletion strains, locus YER155C, strain BEM2, hits give low values",0.489 (active)
same,normalized growth,"S. cerevisiae deletion strains, locus YER167W, strain BCK2, hits give low values",0.682 (active)
same,normalized growth,"S. cerevisiae deletion strains, locus YGL078C, strain dbp3, hits give low values",0.139 (active)
same,normalized growth,"S. cerevisiae deletion strains, locus YGL086W, strain mad1, hits give low values",0.494 (active)
same,normalized growth,"S. cerevisiae deletion strains, locus YGL248W, strain PDE1, hits give low values",0.523 (active)
same,normalized growth,"S. cerevisiae deletion strains, locus YGR078C, strain PAC10, hits give low values",0.686 (active)
same,normalized growth,"S. cerevisiae deletion strains, locus YGR135W, strain pre9, hits give low values",0.504 (active)
same,normalized growth,"S. cerevisiae deletion strains, locus YGR252W, strain gcn5, hits give low values",0.54 (active)
same,normalized growth,"S. cerevisiae deletion strains, locus YHR030C, strain SLT2, hits give low values",0.484 (active)
same,normalized growth,"S. cerevisiae deletion strains, locus YHR079C, strain IRE1 (second series), hits give low values",0.116 (active)
same,normalized growth,"S. cerevisiae deletion strains, locus YHR094C, strain hxt1, hits give low values",0.835 (active)
same,normalized growth,"S. cerevisiae deletion strains, locus YHR129C, strain ARP1, hits give low values",0.43 (active)
same,normalized growth,"S. cerevisiae deletion strains, locus YHR200W, strain rpn10, hits give low values",0.623 (active)
same,normalized growth,"S. cerevisiae deletion strains, locus YIL066C, strain RNR3, hits give low values",0.259 (active)
same,normalized growth,"S. cerevisiae deletion strains, locus YIL073C, strain SPO22, hits give low values",0.243 (active)
same,normalized growth,"S. cerevisiae deletion strains, locus YIL125W, strain kgd1, hits give low values",0.272 (active)
same,normalized growth,"S. cerevisiae deletion strains, locus YIR030C, strain dcg1, hits give low values",0.716 (active)
same,normalized growth,"S. cerevisiae deletion strains, locus YJL095W, strain BCK1, hits give low values",0.0943 (active)
same,normalized growth,"S. cerevisiae deletion strains, locus YJL134W, strain LCB3, hits give low values",0.58 (active)
same,normalized growth,"S. cerevisiae deletion strains, locus YJL168C, strain set2, hits give low values",0.913 (active)
same,normalized growth,"S. cerevisiae deletion strains, locus YJL187C, strain SWE1 (second series), hits give low values",0.118 (active)
same,normalized growth,"S. cerevisiae deletion strains, locus YKL009W, strain mrt4, hits give low values",0.0997 (active)
same,normalized growth,"S. cerevisiae deletion strains, locus YKL068W, hits give low values",0.889 (active)
same,normalized growth,"S. cerevisiae deletion strains, locus YKL085W, strain MDH1 (second series), hits give low values",0.303 (active)
same,normalized growth,"S. cerevisiae deletion strains, locus YKL085W, strain MDH1, hits give low values",0.303 (active)
same,normalized growth,"S. cerevisiae deletion strains, locus YKR001C, strain vps1, hits give low values",0.523 (active)
same,normalized growth,"S. cerevisiae deletion strains, locus YLR039C, strain RIC1, hits give low values",0.251 (active)
same,normalized growth,"S. cerevisiae deletion strains, locus YLR058C, strain SHM2, hits give low values",0.143 (active)
same,normalized growth,"S. cerevisiae deletion strains, locus YLR102C, strain apc9, hits give low values",0.92 (active)
same,normalized growth,"S. cerevisiae deletion strains, locus YLR262C, strain YPT6, hits give low values",0.497 (active)
same,normalized growth,"S. cerevisiae deletion strains, locus YLR268W, strain sec22, hits give low values",0.201 (active)
same,normalized growth,"S. cerevisiae deletion strains, locus YLR330W, strain CHS5, hits give low values",0.565 (active)
same,normalized growth,"S. cerevisiae deletion strains, locus YLR342W, strain FKS1 (second series), hits give low values",0.321 (active)
same,normalized growth,"S. cerevisiae deletion strains, locus YLR371W, strain rom2, hits give low values",0.626 (active)
same,normalized growth,"S. cerevisiae deletion strains, locus YLR418C, strain cdc73, hits give low values",0.306 (active)
same,normalized growth,"S. cerevisiae deletion strains, locus YML016C, strain PPZ1, hits give low values",0.225 (active)
same,normalized growth,"S. cerevisiae deletion strains, locus YML032C, strain rad52, hits give low values",0.391 (active)
same,normalized growth,"S. cerevisiae deletion strains, locus YML124C, strain tub3, hits give low values",0.56 (active)
same,normalized growth,"S. cerevisiae deletion strains, locus YMR078C, strain ctf18, hits give low values",0.885 (active)
same,normalized growth,"S. cerevisiae deletion strains, locus YMR223W, strain ubp8, hits give low values",0.564 (active)
same,normalized growth,"S. cerevisiae deletion strains, locus YMR263W, strain SAP30, hits give low values",0.233 (active)
same,normalized growth,"S. cerevisiae deletion strains, locus YMR307W, strain GAS1, hits give low values",0.462 (active)
same,normalized growth,"S. cerevisiae deletion strains, locus YNL067W, strain RPL9B, hits give low values",0.386 (active)
same,normalized growth,"S. cerevisiae deletion strains, locus YNL128W, strain TEP1, hits give low values",0.136 (active)
same,normalized growth,"S. cerevisiae deletion strains, locus YNL153C, strain GIM3, hits give low values",0.266 (active)
same,normalized growth,"S. cerevisiae deletion strains, locus YNL233W, strain BNI4, hits give low values",0.453 (active)
same,normalized growth,"S. cerevisiae deletion strains, locus YNL250W, strain rad50, hits give low values",0.098 (active)
same,normalized growth,"S. cerevisiae deletion strains, locus YNL271C, strain bni1, hits give low values",0.53 (active)
same,normalized growth,"S. cerevisiae deletion strains, locus YNL298W, strain CLA4, hits give low values",0.824 (active)
same,normalized growth,"S. cerevisiae deletion strains, locus YNL307C, strain MCK1, hits give low values",0.832 (active)
same,normalized growth,"S. cerevisiae deletion strains, locus YNR052C, strain pop2, hits give low values",0.127 (active)
same,normalized growth,"S. cerevisiae deletion strains, locus YOL012C, strain htz1",0.2
same,normalized growth,"S. cerevisiae deletion strains, locus YOL147C, strain pex11, hits give low values",0.287 (active)
same,normalized growth,"S. cerevisiae deletion strains, locus YOR061W, strain CKA2, hits give low values",0.468 (active)
same,normalized growth,"S. cerevisiae deletion strains, locus YOR069W, strain VPS5, hits give low values",0.29 (active)
same,normalized growth,"S. cerevisiae deletion strains, locus YOR136W, strain idh2, hits give low values",0.67 (active)
same,normalized growth,"S. cerevisiae deletion strains, locus YOR144C, strain elg1, hits give low values",0.198 (active)
same,normalized growth,"S. cerevisiae deletion strains, locus YOR184W, strain ser1, hits give low values",0.357 (active)
same,normalized growth,"S. cerevisiae deletion strains, locus YOR316C, strain cot1, hits give low values",0.922 (active)
same,normalized growth,"S. cerevisiae deletion strains, locus YPL055C, strain LGE1, hits give low values",0.271 (active)
same,normalized growth,"S. cerevisiae deletion strains, locus YPL241C, strain CIN2, hits give low values",0.617 (active)
same,normalized growth,"S. cerevisiae deletion strains, locus YPR119W, strain clb2, hits give low values",0.946
same,normalized growth,"S. cerevisiae deletion strains, locus YPR141C, strain kar3, hits give low values",0.17 (active)
same,normalized growth,"S. cerevisiae deletion strains, locus YPR163C, strain tif3, hits give low values",0.703 (active)
same,normalized growth,"S. cerevisiae deletion strains, locus YPR167C, strain met16, hits give low values",0.707 (active)
same,normalized growth,"S. cerevisiae deletion strains, strain wtn01, hits give low values",0.44 (active)
same,normalized growth,"S. cerevisiae strains, strain wild type, hits give low values",0.134 (active)
